Target: Tumor necrosis factor receptor superfamily member 10B (Homo sapiens) (UniProt O14763)
Test: viability loss of caspase-8 NB7 cells with TRAIL – with/without TRAIL, luminescence panel, confirmation (AID 651596)
Settings: NB7 neuroblastoma + caspase-8, TRAIL sensitization, NB7 Caspase-8, with TRAIL, mean of runs, at 10 µM, stronger effect = higher value

Chain of Tumor necrosis factor receptor superfamily member 10B (Homo sapiens) (O14763 whole entry, looked up): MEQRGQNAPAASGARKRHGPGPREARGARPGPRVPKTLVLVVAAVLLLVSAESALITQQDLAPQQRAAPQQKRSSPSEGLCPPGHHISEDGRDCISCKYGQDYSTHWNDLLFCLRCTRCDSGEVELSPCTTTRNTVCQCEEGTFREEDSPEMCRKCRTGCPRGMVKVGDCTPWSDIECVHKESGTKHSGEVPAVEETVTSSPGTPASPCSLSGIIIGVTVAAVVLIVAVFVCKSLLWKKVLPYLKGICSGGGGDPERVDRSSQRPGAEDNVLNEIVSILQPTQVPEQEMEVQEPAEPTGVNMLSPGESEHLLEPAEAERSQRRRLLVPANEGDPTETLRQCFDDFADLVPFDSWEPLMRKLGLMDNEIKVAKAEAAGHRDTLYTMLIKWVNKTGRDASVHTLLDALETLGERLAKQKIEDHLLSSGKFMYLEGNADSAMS

SMILES | activity [%]
CCN(CC)CCn1c2c(c(SCC(=O)Nc3nc4ccc(C)cc4s3)nc1=O)CCC2 | 28
COc1ccc(C(C(=O)NC2CCCCC2)N(C(=O)CCl)c2ccccc2Cl)cc1 (stereo not drawn) | 98.8
Cc1cc(C)cc(NC(=O)/C(C#N)=C/c2cn(CC(=O)NCc3ccco3)c3ccccc23)c1 | 62.1
Cc1cc(NC(=O)c2cc3n(n2)C(C(F)(F)F)CC(c2ccco2)N3)no1 (stereo not drawn) | -11.1
COc1cc(NC(=O)Nc2nc(C(N)Cc3ccc(C(F)(F)F)cc3)cs2)cc(OC)c1OC (stereo not drawn) | 29.9
Cc1onc(C(=O)N2CCC(Cc3ccccc3)CC2)c1[N+](=O)[O-] | 97.8
COc1ccc(S(=O)(=O)N2CCN(c3ccc4nnc(-c5ccccc5)n4n3)CC2)cc1 | 58
Cc1cccc(NC(=S)N/N=C/c2ccc([N+](=O)[O-])s2)c1 | 37.4
Cc1ccc(-c2nc(-c3ccccn3)no2)cc1[N+](=O)[O-] | 60.7
COc1cccc(-n2c(SCC(=O)N3CCCCC3)nc3c([nH]c4ccccc43)c2=O)c1 | 28.7
CC1Oc2ccccc2C=C1/C=N/NC(=O)c1ccccc1O (stereo not drawn) | 46.1
C#CCN(C[C@@H]1[C@@H](OC(=O)Nc2cccs2)[C@@H](OC(=O)Nc2cccs2)Cn2c(=O)ccc(=O)n21)S(=O)(=O)c1ccc(C)cc1 | 96.5
O=C(/C=C/c1ccco1)Nc1ccc2c(c1)OCCO2 | 71.8
CC1C(=O)NN=C1C(=O)N/N=C\C(Br)=C\c1ccccc1 (stereo not drawn) | 80.2
COc1ccc(-c2cc3cc4c(cc3cn2)OCO4)cc1 | 60.3
O=C(Oc1ccc2ccccc2c1Cl)N1CCCCCC1 | 20.1
Cn1cc(S(=O)(=O)CC(=O)N2CCCc3ccccc32)c2ccccc21 | 1.93
O=C(NCCN1CCOCC1)NC1(C(F)(F)F)Oc2ccc(Cl)cc2O1 (stereo not drawn) | 32.6
CC(c1ccco1)N(C(=O)COc1ccc(Cl)cc1Cl)c1ccccn1 (stereo not drawn) | -4.47
O=Nc1c2cc(-c3ccccc3)[nH]nc-2c2ccccc12 | 78.8
CCCc1cc(=O)[nH]c(SCC(=O)Nc2sc(C(N)=O)c(C)c2C(=O)OCCOC)n1 | 84.6
c1ccc(-c2nnc3sc(CN4CCC5(CC4)OCCO5)cn23)cc1 | 57.7
Cc1c(Cl)cccc1Nc1nc(N)nc(CSc2ncccn2)n1 | 91.8

From PubChem BioAssay
